Assay results: ChEMBL document CHEMBL4513147, “CO-ADD screening of Armstrong State University (GA, USA) compounds”
Results with a measured potency or affinity are listed apart.

Key:
[1] = test system: Klebsiella pneumoniae; settings: Concentration 32 ug.mL-1; ASSAY_TEST Inhibition of Bacterial Growth; detection method Absorption (OD600); MEDIA CAMHB; plate type 384well; NBS; CORNING #3640; time 18 hr
[2] = test system: Candida albicans; settings: 32 ug/mL
[3] = test system: Cryptococcus neoformans; settings: Concentration 32 ug.mL-1; ASSAY_TEST Inhibition of Fungal Growth; detection method Resazurin; Absorption (OD600-OD570); plate type 384well; NBS; CORNING #3640

Row | SMILES | Inhibition [1] | Inhibition [2] | Inhibition [3]
1 | COc1ccc2c(c1)C(O)C(=Cc1cccnc1Cl)CC2 (stereo not drawn) | 10.57% | 15% | -69.16%
2 | COc1ccc2c(c1)CCC(=Cc1ccccn1)C2=O | 8.96% | 0.77% | -41.47%
3 | COc1cc2c(cc1OC)C(=O)C(=Cc1ccco1)CC2 | 12.89% | 36.5% | -192.19%
4 | COc1ccc2c(c1)C(=O)C(=Cc1cnccc1OC)CC2 | 13.46% | 2.37% | -28.9%
5 | COc1ccc2c(c1)CCC(=Cc1cccnc1Cl)C2=O | 12.5% | 3.75% | -15.01%
6 | COc1ccc2c(c1)CCC(=Cc1cccnc1)C2=O | 16.02% | 2.52% | -44.32%
7 | COc1ccc2c(c1)C(=O)C(=Cc1ccccn1)CC2 | 11.4% | 3.51% | -7.78%
8 | COc1ccc2c(c1)CCC(=Cc1ccco1)C2=O | 10.81% | 4.52% | -43.38%
9 | COc1cccc2c1CCC(=Cc1ccoc1)C2=O | 11.44% | 10.1% | -46.61%
10 | COc1ccc2c(c1)CCC(=Cc1cncc(Br)c1)C2=O | 10.09% | 4.95% | -1.36%
11 | COc1ccc2c(c1)C(=O)C(=Cc1cncc(Br)c1)CC2 | 11.33% | 3.19% | -18.22%
12 | Cc1ccc(C=C2CN(C(=O)OC(C)(C)C)C/C(=C\c3ccc(C)cc3C)C2=O)c(C)c1 | 13.54% | -1.7% | -52.76%
13 | COc1cccc2c1CCC(=Cc1ccco1)C2=O | 9.39% | 2.23% | 7.54%
14 | COc1cccc2c1CCC(=Cc1cccc(C=C3CCc4c(OC)cccc4C3=O)c1)C2=O | 0.44% | 12.4% | -91.11%
15 | CC(C)(C)OC(=O)N1CC(=Cc2ccoc2)C(=O)/C(=C/c2ccoc2)C1 | 21.57% | 14.2% | -84.77%
16 | COc1ccc2c(c1)CCC(=Cc1cnccc1OC)C2=O | 11.4% | -0.18% | -48.3%

Row | SMILES | Inhibition [1] | Inhibition [2] | Inhibition [3]
17 | COc1ccc2c(c1)CCC(=Cc1ccc(OC)nc1)C2=O | 13.52% | 3.72% | -60.31%
18 | COc1ccc2c(c1)C(=O)C(=Cc1cccnc1Cl)CC2.Cl | 17.3% | 3.54% | -54.29%
19 | COc1ccc2c(c1)C(=O)C(=Cc1cccnc1OC)CC2 | 14.75% | 2.73% | -33.37%
20 | COc1ccc2c(c1)C(=O)C(=Cc1cccnc1Br)CC2 | 8.16% | 1.26% | -14.82%
21 | COc1ccc2c(c1)C(=O)C(=Cc1ccco1)CC2 | 14.42% | 6.5% | -54.58%
22 | COc1ccc(/C=C/C(=O)c2ccc(OCc3ccc(Br)cc3)cc2)cc1OC | 12.55% | 14.1% | -82.08%
23 | CC(C)(C)OC(=O)N1CC(=Cc2ccco2)C(=O)/C(=C/c2ccco2)C1 | 8.12% | 19.9% | -64.29%
24 | COc1ccc2c(c1)CCC(=Cc1cccnc1Br)C2=O | 13.02% | 3.93% | -19.45%
25 | COc1ccc2c(c1)C(=O)C(=Cc1cccc(C=C3CCc4ccc(OC)cc4C3=O)c1)CC2 | 10.58% | 2.22% | -34.17%
26 | COc1ccc2c(c1)CCC(=Cc1ccncc1)C2=O | 14.05% | 2.55% | -80.91%
27 | COc1ccc2c(c1)C(=O)C(=Cc1cccnc1Cl)CC2 | 12.62% | 6.91% | -40.92%
28 | COc1ccc2c(c1)CCC(=Cc1ccoc1)C2=O | 11.83% | 5.64% | -36.87%
29 | COc1ccc2c(c1)C(=O)C(=Cc1ccoc1)CC2 | 17.88% | 8.42% | -57.68%
30 | COc1cc2c(cc1OC)C(=O)C(=Cc1ccoc1)CC2 | 14.64% | 20% | -157.54%
31 | COc1ccc2c(c1)C(=O)C(=Cc1cccnc1)CC2 | 13.34% | 3.76% | 20.35%
